Measured values as given in PubChem BioAssay AID1053119 (Broad Institute, 2014).
Entries with a potency or affinity are not part of this list. Records with an inconclusive call do not appear. A number with no mark means an inactive call.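 The calls were made as follows: active = signal loss from cell killing with fitted potency at or below twice the top valid dose; inconclusive = flat drop of 30 to 70%, or unreliable curve fit; inactive = opposite direction, flat within 30%, or weaker potency.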

Test: viability loss in A549 lung cancer cells – cell-based, cherry-picks, 26 µM top dose, cytotoxicity control, dose response (AID 1053119);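 also: 0% = neutral control wells and -100% = 10 µM mitoxantrone wells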
Details: CellTiter-Glo ATP luminescence, 72 h; series mostly up to 26 µM; activity change, negative = cytotoxicity: at the top concentration

| Compound | activity change, negative = cytotoxicity |
| --- | --- |
| C[C@H](CO)N1C[C@H](C)[C@H](CN(C)C)Oc2cc(C#C[C@@H](C)O)ccc2S1(=O)=O | 14.3% |
| O=C(c1cccnc1)N1C[C@H]2[C@@H](c3ccccc31)[C@H](CO)N2CC1CCCC1 | -2.73% [at 23.5 µM] |
| C[C@H](O)C#Cc1ccc2c(c1)O[C@@H](CN(C)C)[C@H](C)CN([C@@H](C)CO)S2(=O)=O | -2.13% |
| COc1ccc(C)cc1N(CC(=O)Nc1cccc(N(C)S(C)(=O)=O)c1)S(C)(=O)=O | -12.4% |
| CCc1ccc(NC(=O)CSc2nnc(-c3ccco3)o2)cc1 | -8.55% |
| COC(=O)C[C@H]1CC[C@H]2[C@@H](COc3ccc(NC(=O)Cc4cccs4)cc3C(=O)N2C)O1 | 4.07% |
| CO[C@@H]1CN(C)C(=O)c2ccc(NC(=O)c3ccc(-c4ccccc4)cc3)cc2OC[C@@H](C)NC[C@@H]1C | -9.52% |
| C[C@H](O)C#Cc1ccc2c(c1)O[C@H](CN(C)C)[C@H](C)CN([C@H](C)CO)S2(=O)=O | 14.7% |
| N#Cc1ccc(-c2ccc3c(c2)[C@@H]2[C@@H](CCN2S(=O)(=O)c2ccccc2F)[C@H](CO)N3)cc1 | -1.48% |
| COCC(=O)Nc1ccc2c(c1)C(=O)N(C)[C@H]1CC[C@H](CC(=O)NCc3ccccc3Cl)O[C@H]1CO2 | -11.8% |
| Cc1ccc(C(O)c2ncc(-c3cccc4ccccc34)[nH]2)cc1F (configuration not stated) | -1% |
| C[C@@H]1CN([C@@H](C)CO)C(=O)c2cc(-c3ccncc3)cnc2O[C@@H]1CN(C)C(=O)Cc1cccnc1 | 3.71% |
| CC1(C)Cc2c(C#N)c(SCC(=O)c3ccccc3)nc(N3CCOCC3)c2CS1 | 5.56% |
| COc1ccccc1CNc1nc(NCc2cnc(C)cn2)c2sccc2n1 | 0.101% |
| COc1cccc(S(=O)(=O)N2CC[C@@H]3[C@H]2c2cc(-c4ccc(C#N)cc4)ccc2N[C@@H]3CO)c1 | -10.4% [at 23.5 µM] |
| COc1ccccc1N(CC(=O)N(CC(C)C)CC(C)C)S(=O)(=O)c1cccs1 | -13% |
| Nc1c(C(=O)NCc2ccco2)nnn1Cc1ccccc1 | -6.95% |
| N#C[C@@H]1[C@H](c2ccccc2C2=CCCCC2)[C@@H](CO)N1S(=O)(=O)c1ccccc1 | -11.7% |
| COc1ccc(CCNC(=O)C2CCN(Cc3nc(-c4ccccc4F)oc3C)CC2)cc1OC | 13.1% |

| Compound | activity change, negative = cytotoxicity |
| --- | --- |
| C[C@H](O)C#Cc1ccc2c(c1)O[C@H](CN(C)C)[C@H](C)CN([C@@H](C)CO)S2(=O)=O | 1.47% |
| CCOC(=O)c1cnc(SCc2nc(N)nc(Nc3ccc(OC)cc3)n2)nc1N | -4.98% |
| CCOc1ccccc1NC(=O)c1c(NC(=O)CCC(=O)O)sc2c1CCCCC2 | -16.4% |
| C[C@@H]1CN([C@H](C)CO)C(=O)c2cccc(NC(=O)Nc3ccc(C(F)(F)F)cc3)c2O[C@H]1CN(C)C(=O)Nc1cccc2ccccc12 | -7.92% |
| CCCCNC(=O)Nc1nc2ccc(CC)cc2s1 | -1.95% |
| C[C@H](CO)N1C[C@H](C)[C@@H](CN(C)Cc2ccccc2)Oc2ncc(-c3ccccc3)cc2C1=O | 1.15% |
| CC(NC(=O)CSc1ccc(S(=O)(=O)N2CCOCC2)cn1)c1ccc(Cl)cc1Cl (configuration not stated) | 12.1% |
| S=C(NCC1CCCO1)Nc1ccc(Cl)cc1Cl (configuration not stated) | -10.4% |
| COc1ccc(-c2csc(CCn3nc(C)cc3C)n2)cc1OC | -10.7% |
| C[C@@H]1CN([C@@H](C)CO)C(=O)c2cc(NC(=O)CCCN(C)C)ccc2O[C@@H]1CN(C)Cc1ccc(-c2ccccc2)cc1 | -1.88% [at 23.5 µM] |
| C=CCC[C@H](Cc1ccc(F)cc1)C(=O)OC[C@H](Cc1c[nH]c2ccccc12)NC(=O)[C@@H](CC=C)CC(=O)N[C@@H](CO)Cc1ccccc1 | -14.9% |
| Fc1cnc(N2CCN(c3ccccc3)CC2)nc1N1CCN(c2ccccc2)CC1 | 9.88% |
| O=S(=O)(c1ccccc1F)N1CC[C@@H]2[C@@H](CO)Nc3ccc(-c4cccc(F)c4)cc3[C@@H]21 | -9.85% |
| C[C@@H]1CN([C@@H](C)CO)C(=O)c2cc(-c3ccccc3)cnc2O[C@H]1CN(C)C(=O)c1cccc(F)c1 | -3.62% |
| C[C@@H]1CN([C@H](C)CO)C(=O)c2cc(-c3ccccc3)cnc2O[C@H]1CN(C)C(=O)c1cccc(F)c1 | -3.54% |
| COCC(=O)Nc1ccc2c(c1)C(=O)N(C)[C@H]1CC[C@@H](CC(=O)NCc3ccccc3Cl)O[C@H]1CO2 | -4.72% |
| CCc1nc2c(OCCc3cccc(OC)c3)cccn2c1N(C)C(=O)c1ccc(C)cc1 | -7.35% |
| C[C@@H]1CN([C@H](C)CO)C(=O)c2cc(-c3ccccc3)cnc2O[C@H]1CN(C)Cc1ccccc1 | -7.15% |
